The results in this text go back to PubChem BioAssay AID624351 (Southern Research Specialized Biocontainment Screening …, 2012).

Hit rate of the full screen: of about 2,400 compounds, about 1,400 (58%) were called active.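 The calls were made as follows: active = inhibition of 30% or more at any tested dose; inconclusive = primary hits over the limit that were never retested; inactive = the rest.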 The set was probably picked from earlier hits. The list shows a part of the results.

A short description of this test: ADP Hunter readout inhibition without MgcRacGAP – biochemical, coupled enzyme counter-screen, artefact control for MgcRacGAP inhibitor project, dose response (AID 624351).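 Also: signal is the ADP detection kit reading of free GDP without any GAP enzyme.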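 As to inhibition: 0% = median positive control wells and 100% = median negative control wells.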 The conditions noted are these: fluorescence, no MgcRacGAP; series mostly up to 80 µM; inhibition: at the top concentration.
On to `COCc1cc(S(=O)c2ccc(Cl)cc2)nc(C)n1` (stereo not drawn), for which the inhibition – broadly, the change of the read-out against control, counted positive when it falls – is 1.89% (inactive).

With `O=C1NC(=S)S/C1=C1\Sc2ccccc2N1CCCS(=O)(=O)O`, the “inhibition” value was 23.1% (inactive).

With `CCN(CC)c1ccc(/C=N/N2CCN(Cc3ccccc3)CC2)cc1`, the IC50 is 75.1 µM (active).

As for `COc1cc(/C=N/NC(=O)CNC(=O)c2ccco2)ccc1O`, the IC50 was 36.8 µM (active).

Turning to `O=c1c2ccccc2sn1-c1ccccc1F`, the “inhibition” value is 25.3% (inactive).

For `c1ccc(OCCCN2CCCC2)cc1`, the “inhibition” value is 19.4% (inactive).

In the case of `Cc1cc(C)c(C)c(S(=O)(=O)Nc2ccc(O)cc2)c1C`, the IC50 was 48.5 µM (active).

`CCN(CC)CCCNc1ccc2ncn3c4ccc(O)cc4c(=O)c1c23`: the “inhibition” value was 20.9% (inactive).

On to `CCCCNCC#CCOc1cc(C)ccc1C(C)C`, for which the “inhibition” value is 13.2% (inactive).

With `CCCc1c(C)[nH]c2ccc(C(=O)O)cc2c1=S`, the “inhibition” value was 4.17% (inactive).

Regarding `CCC(=O)N1CCc2cc(S(=O)(=O)CCC(=O)NCc3ccc(C)cc3)ccc21`, the “inhibition” value was 1.54% (inactive).

With `Cc1cc(-c2n[nH]c(=S)n2/N=C/c2sccc2C)n[nH]1`, the IC50 is 62.4 µM (active).

Consider `CC1CC(=O)N(c2ccc(NCCc3ccc(O)cc3)c([N+](=O)[O-])c2)C1=O` (stereo not drawn), for which the IC50 was 65.3 µM (active).

With `Oc1ccc(/C=N/Nc2cccc(Cl)n2)c(O)c1`, the IC50 is 25.6 µM (active).

For `Cc1cc(SCC(=O)c2ccc(O)c(O)c2)nc2ccccc12`, the IC50 (in general, the concentration that inhibits the measured activity by half) is 58.9 µM (active).

Consider `CC(=O)N1CCN(c2ccc(NCc3ccc(Br)o3)cc2)CC1`, for which the IC50 is 12.4 µM (active).

With `COc1ccccc1/C=C(/C(=O)OCC(=O)Nc1ccc(N(C)C)cc1)c1ccccc1`, the IC50 was 66.3 µM (active).

In the case of `COc1ccc(Oc2cn[nH]c2-c2ccc(O)cc2O)cc1`, the IC50 was 29.9 µM (active).

For `COc1ccc(C(=O)/C=C/c2ccc(O)cc2)c2c1CC(O)C(C)(C)O2` (stereo not drawn), the IC50 was 52.3 µM (active).

As to `CC(C)N=c1scc(-c2ccco2)n1/N=C/c1ccc(O)c(O)c1`, the IC50 is 63.8 µM (active).

As for `COc1ccc(NCc2ccsc2)cc1`, the IC50 was 28.9 µM (active).

Consider `Cc1ccc(/C=N/n2c(-c3cccnc3)n[nH]c2=S)s1`, for which the IC50 is 43.8 µM (active).

Turning to `Cc1cc(-c2ccccc2)nc(N/N=C/c2ccc(O)cc2O)n1`, the IC50 is 61.3 µM (active).

In the case of `CN(c1ccccc1)c1ccc(/C=C/[N+](=O)[O-])cc1`, the “inhibition” value was 6.03% (inactive).

As to `O=C(CCl)NCCN1C(=O)S/C(=C\c2cccnc2)C1=O`, the “inhibition” value was -1.45% (inactive).

With `O=C1NC(=NCc2ccccc2)S/C1=C/c1ccc(O)cc1`, the half-inhibitory concentration (IC50) is 20.1 µM (active).

`Nc1ccc2[nH]c(=S)sc2c1`: the “inhibition” value is 26.9% (inactive).

Regarding `Cc1cccc(-c2n[nH]c(=S)n2/N=C/c2ccco2)c1`, the IC50 was 78.9 µM (active).
